# Experimental data published in the supplement of paper PMC6992640.
# ± gives the standard deviation of the averaged measurements.
# Columns and labels:
# Assay in all cases: cell viability (% of vehicle); higher = less cytotoxic
# Settings in all cases: 10 µM; 72 h
# HCI01 = tested on: HCI01 (cells of a triple-negative basal-like breast cancer xenograft)
# HCI03 = tested on: HCI03 (cells of an ER-positive luminal breast cancer xenograft)
# HCI09 = tested on: HCI09 (cells of a triple-negative luminal androgen receptor type breast cancer xenograft)
# HCI11 = tested on: HCI11 (cells of an ER-positive luminal breast cancer xenograft)
# HCI13 = tested on: HCI13 (cells of an ER-positive luminal breast cancer xenograft)
# HCI16 = tested on: HCI16 (cells of a triple-negative basal-like breast cancer xenograft)
# UCD52 = tested on: UCD52 (cells of a triple-negative basal-like breast cancer xenograft)
# WHIM2 = tested on: WHIM2 (cells of a triple-negative basal-like breast cancer xenograft)
# WHIM30 = tested on: WHIM30 (cells of a triple-negative basal-like breast cancer xenograft)
# 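Further: PDX cells carrying CMV promoter-driven luciferase, viability read as total photon flux per second by IVIS imaging following D-luciferin, vehicle control 0.1% DMSO.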
SMILES,cell viability (HCI01),cell viability (HCI03),cell viability (HCI09),cell viability (HCI11),cell viability (HCI13),cell viability (HCI16),cell viability (UCD52),cell viability (WHIM2),cell viability (WHIM30)
CC(=O)OCC(=O)C1(O)CCC2C3CCC4=CC(=O)CCC4(C)C3C(=O)CC21C (stereo unspecified) [Cortisone acetate],119 ± 17,130,119 ± 47,105,96.1 ± 13,140,106 ± 31,112 ± 19,119 ± 6.2
CC(=O)O[C@H]1Cc2ccccc2N(C(N)=O)c2ccccc21 [Eslicarbazepine acetate],102 ± 12,116,111 ± 6.7,85.7,102 ± 11,106,95.5 ± 1.3,102 ± 27,94.1 ± 16
COc1ccccc1OCC(O)CN1CCN(CC(=O)Nc2c(C)cccc2C)CC1.Cl.Cl (stereo unspecified) [Ranolazine 2HCl],95.6 ± 9.7,124,102 ± 7.6,109,105 ± 6,138,85.7 ± 14,114 ± 1.7,158 ± 20
NC(CC(=O)N1CCn2c(nnc2C(F)(F)F)C1)Cc1cc(F)c(F)cc1F.O.O=P(=O)OO.[HH] (stereo unspecified) [Sitagliptin phosphate monohydrate],134 ± 15,154,94.1 ± 15,131,135 ± 37,135,120 ± 3.7,115.8 ± 0.55,144 ± 14
CN(C)NN=C1N=CN=C1C(N)=O [Dacarbazine],122 ± 9.3,92.9,110.4 ± 0.52,93.5,120 ± 16,82.7,107 ± 8,80.3 ± 24,118 ± 25
CS(=O)(=O)c1ccc(C(=O)Nc2ccc(Cl)c(-c3ccccn3)c2)c(Cl)c1 [GDC-0449 (Vismodegib)],109 ± 40,94.4,69.5 ± 20,104,105 ± 7.7,83.4,67.1 ± 1.8,111 ± 5.5,133 ± 2.4
COc1cc(C2c3cc4c(cc3C(OC3OC5COC(C)OC5C(O)C3O)C3COC(=O)C23)OCO4)cc(OC)c1O (stereo unspecified) [Etoposide],103 ± 7.8,94.2,90 ± 4.5,89.4,84 ± 3,69.7,120 ± 4.3,91.8 ± 6,95.3 ± 21
CN(C)CCOC(c1ccccc1)c1ccccc1.Cl [Diphenhydramine HCl],109 ± 18,123,87 ± 2.5,90.8,74 ± 3.2,118,84.2 ± 6.5,107 ± 32,116 ± 28
CN1CC(=O)N2[C@H](c3ccc4c(c3)OCO4)c3[nH]c4ccccc4c3C[C@@H]2C1=O [Tadalafil],108 ± 1.5,150,90 ± 22,141,95.7 ± 3.2,88.4,96.7 ± 12,112 ± 3,105 ± 16
Nc1[nH]c(=O)ncc1F [Flucytosine],106 ± 1.6,137,94.7 ± 12,93.1,135 ± 4.5,94.7,81.4 ± 1.5,93.72 ± 0.49,82.1 ± 1.3
Cl.Cl.OCCOCCN1CCN(C(c2ccccc2)c2ccc(Cl)cc2)CC1 (stereo unspecified) [Hydroxyzine 2HCl],169 ± 3.3,99.9,112 ± 5.6,117,85.42 ± 0.6,128,76.48 ± 0.64,97.2 ± 2.3,140 ± 23
CNS(=O)(=O)Cc1ccc2[nH]cc(CCN(C)C)c2c1 [Sumatriptan],92.7 ± 1.9,119,84 ± 7.2,90.7,126 ± 3.5,110,98 ± 7.2,95.6 ± 19,110 ± 19
CCOc1ccc(NC(C)=O)cc1 [Phenacetin],139 ± 6,136,96.9 ± 17,96.7,102 ± 3.9,122,82 ± 12,98.7 ± 10,94.4 ± 11
CCN(CC)CCOC(=O)c1ccc(N)cc1 [Procaine],99.4 ± 4.1,122,105 ± 23,87,96.765 ± 0.018,102,88.1 ± 3.5,97.3 ± 23,95.2 ± 24
NC(N)=Nc1nc(CSCCC(N)=NS(N)(=O)=O)cs1 [Famotidine],120 ± 16,127,103 ± 8.7,98.9,149 ± 20,98.6,78.5 ± 6.2,85.9 ± 6.1,165 ± 4.1
"CCC(Nc1ncnc2nc[nH]c12)c1nc2cccc(F)c2c(=O)n1-c1ccccc1 (stereo unspecified) [CAL-101 (Idelalisib, GS-1101)]",91.6 ± 8.4,80.7,88.2 ± 19,76.8,51.9 ± 3.4,68.1,68.3 ± 3,62.8 ± 2.9,121.9 ± 0.48
O=C([O-])P(=O)([O-])[O-].[Na+].[Na+].[Na+] [Foscarnet Sodium],104 ± 20,96.7,98.1 ± 3.7,89.6,95.1 ± 6.7,133,86.4 ± 3,103 ± 11,126 ± 2.2
CC(C)(C)NCC(O)c1cc(O)cc(O)c1.CC(C)(C)NCC(O)c1cc(O)cc(O)c1.O=S(=O)(O)O (stereo unspecified) [Terbutaline Sulfate],114.4 ± 0.83,110,98.9 ± 20,109,88.5 ± 2.1,127,79.6 ± 5.6,106 ± 18,123 ± 6
CCOC(=O)C1=C(C)NC(C)=C(C(=O)OCC)C1c1ccccc1C=CC(=O)OC(C)(C)C [Lacidipine],107.7 ± 0.7,98.1,86.5 ± 9.8,110,88.7 ± 2.9,85.7,77.1 ± 6.1,99.8 ± 1.2,133 ± 3.9
